# Unmarked numbers belong to inactive results. Inconclusive results are not listed. Where a call stands in place of a potency, no number is given. Activity calls are given as the source filed them. Unless noted, calls follow the shape of the dose curve; as a rule, active = well fitted curve in the direction sought with a large enough effect in the repeat runs; inconclusive = weak or mixed curves; inactive = no such curve, though single readings can be large; an effect the other way counts as inactive or inconclusive.
# Experiments:
# [1] = qHTS assay to test for compound auto fluorescence at 535 nm (green) in HEK293 cells (AID 720680)
# [2] = qHTS assay to test for compound auto fluorescence at 460 nm (blue) in HEK293 cell free culture (AID 720681)
# Outline: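 Test compounds were pinned into cell-free culture medium (DMEM with 10% FBS) and fluorescence was read directly at Ex/Em 405/460 nm. Signals were expressed as fluorescence equivalents of triamterene, with DMSO vehicle as control.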
# [3] = qHTS assay to test for compound auto fluorescence at 535 nm (green) in HEK293 cell free culture (AID 720682)
# Outline: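 Measurement is a direct plate read of green fluorescence (485 nm in, 535 nm out) after compound addition to serum-supplemented DMEM lacking cells, with fluorescein used to express intensities.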
# [4] = qHTS assay to test for compound auto fluorescence at 460 nm (blue) in HepG2 cell free culture (AID 720685)
# Outline: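 Cell-free plates of MEM plus 10% FBS received 23 nL compound or DMSO vehicle; blue-channel (405/460 nm) intensity scored against triamterene as reference fluorophore.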
# [5] = qHTS assay to test for compound auto fluorescence at 535 nm (green) in HepG2 cell free culture (AID 720686)
# [6] = qHTS assay to test for compound auto fluorescence at 460 nm (blue) in HepG2 cells (AID 720687)
# Outline: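 Cells (2,000/well in MEM with 10% FBS) attached overnight at 37 C, then were exposed to compound or DMSO for 1 hr at 37 C, 5% CO2. Fluorescence read at Ex/Em 405/460 nm, expressed as triamterene-equivalent signal.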
# [7] = qHTS assay to identify small molecule antagonists of the glucocorticoid receptor (GR) signaling pathway - cell viability counter screen (AID 720693); also: nearly all actives have a fitted effect of over 55% in size; also: potency is read from the fitted curve at half-maximal effect
# [8] = qHTS assay for identifying genotoxic compounds that show differential cytotoxicity against isogenic chicken DT40 cell lines with known DNA damage response pathways - wild type cell line (AID 743012); also: nearly all actives have a fitted effect of over 60% in size; also: potency is read from the fitted curve at half-maximal effect
# Outline: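 Viability of DNA repair-proficient chicken DT40 cells was assessed by CellTiter-Glo luminescence following 40 h compound exposure at 37 C/5% CO2.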
# [9] = qHTS assay for identifying genotoxic compounds that show differential cytotoxicity against isogenic chicken DT40 cell lines with known DNA damage response pathways - Rev3 mutant cell line (AID 743014); also: nearly all actives have a fitted effect of over 55% in size; also: potency is read from the fitted curve at half-maximal effect
# [10] = qHTS assay for identifying genotoxic compounds that show differential cytotoxicity against isogenic chicken DT40 cell lines with known DNA damage response pathways - Rad54/Ku70 mutant cell line (AID 743015); also: nearly all actives have a fitted effect of over 60% in size; also: potency is read from the fitted curve at half-maximal effect
# [11] = qHTS assay to identify small molecule antagonists of the androgen receptor (AR) signaling pathway - cell viability counter screen (AID 743033; also: nearly all actives have a fitted effect of over 45% in size; also: potency is read from the fitted curve at half-maximal effect)
# [12] = molecular target: Androgen receptor (Homo sapiens) (UniProt P10275); experiment: qHTS assay to identify small molecule antagonists of the androgen receptor (AR) signaling pathway (AID 743035; active = well fitted inhibition curve with a large enough effect in the signal ratio in the repeat runs, not every such curve was filed as active; the % refers to the signal ratio; also: potency is read from the fitted curve at half-maximal effect)
# Outline: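 Reporter HEK293 cells were exposed to compounds and R1881 overnight (16 h, 37C); beta-lactamase activity was then quantified by FRET fluorescence.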
# [13] = molecular target: Androgen receptor (Homo sapiens) (UniProt P10275); experiment: qHTS assay to identify small molecule agonists of the androgen receptor (AR) signaling pathway using the MDA cell line (AID 743040; also: nearly all actives have a fitted effect of over 20% in size)
# Outline: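 Agonist activity is measured as luciferase luminescence in human MDA-kb2 cells whose MMTV reporter responds to both AR and GR. Compounds in DMSO incubate 16 h at 37C, 0% CO2, and ONE-Glo is read after 30 min.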
# [14] = qHTS assay to identify small molecule antagonists of the androgen receptor (AR) signaling pathway using the MDA cell line - cell viability counter screen (AID 743041; also: nearly all actives have a fitted effect of over 45% in size; also: potency is read from the fitted curve at half-maximal effect)
# Outline: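 qHTS viability read-out; MDA-kb2 AR-luc; R1881-stimulated; 16 h exposure at 37C, 0% CO2; CellTiter-Fluor, 30 min; fluorescence intensity.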
# [15] = molecular target: Androgen receptor (Homo sapiens) (UniProt P10275); experiment: qHTS assay to identify small molecule antagonists of the androgen receptor (AR) signaling pathway using the MDA cell line (AID 743042; also: nearly all actives have a fitted effect of over 55% in size; also: potency is read from the fitted curve at half-maximal effect)
# Outline: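 MDA-kb2 cells (human breast carcinoma, stably carrying an MMTV-luciferase reporter responsive to AR and GR) were plated at 3,000 cells/well and preincubated 5 hr at 37C, then given compound plus R1881 agonist for 16 h. ONE-Glo luminescence was read.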
# [16] = qHTS assay to identify small molecule antagonists of the thyroid receptor (TR) signaling pathway - cell viability counter screen (AID 743064); also: nearly all actives have a fitted effect of over 50% in size; also: potency is read from the fitted curve at half-maximal effect
# Outline: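 Compounds were tested on GH3.TRE-Luc cells in the presence of T3 at 1 nM final. Following 23.5 h at 37 °C, cell viability was quantified by CellTiter-Fluor.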
# [17] = qHTS assay to test for compound auto fluorescence at 590 nm (red) in HepG2 cell free culture (AID 720684)
# Outline: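 Readout: intrinsic compound fluorescence at 590 nm emission after 540 nm excitation, scaled to Rose Bengal sodium. Matrix was cell-free MEM with 10% FBS; DMSO vehicle wells served as control.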
# [18] = molecular target: Glucocorticoid receptor (Homo sapiens) (UniProt P04150); experiment: qHTS assay to identify small molecule agonists of the glucocorticoid receptor (GR) signaling pathway (AID 720691; active = well fitted activation curve with a large enough effect in the signal ratio in the repeat runs, not every such curve was filed as active; the % refers to the signal ratio); conditions: GR-bla HeLa, beta-lactamase reporter ratio, 18 h; activation: at 62.4 µM (top of the series)
# Outline: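 Compounds in DMSO, alongside positive controls, were added to GR-bla HeLa reporter cells and incubated 18 h at 37 C; GRE-driven beta-lactamase was detected by fluorescence after 2 h with FRET substrate at room temperature.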
# [19] = molecular target: Glucocorticoid receptor (Homo sapiens) (UniProt P04150); experiment: qHTS assay to identify small molecule antagonists of the glucocorticoid receptor (GR) signaling pathway (AID 720692; active = well fitted inhibition curve with a large enough effect in the signal ratio in the repeat runs, not every such curve was filed as active; the % refers to the signal ratio)
# Outline: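 In a 1536-well cell format, compounds were added 4 h after seeding GR-bla HeLa cells, together with dexamethasone at 5 nM final; reporter activity was measured by FRET-substrate fluorescence following 18 h at 37 C.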
# [20] = qHTS assay to test for compound auto fluorescence at 590 nm (red) in HEK293 cell free culture (AID 720683)
# Outline: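 Tox21 10K library compounds were pinned into cell-free DMEM with 10% FBS and fluorescence was read at excitation 540 nm. Activity is expressed as Rose Bengal sodium equivalency.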
# Chain of Androgen receptor (Homo sapiens) (P10275 whole entry, looked up): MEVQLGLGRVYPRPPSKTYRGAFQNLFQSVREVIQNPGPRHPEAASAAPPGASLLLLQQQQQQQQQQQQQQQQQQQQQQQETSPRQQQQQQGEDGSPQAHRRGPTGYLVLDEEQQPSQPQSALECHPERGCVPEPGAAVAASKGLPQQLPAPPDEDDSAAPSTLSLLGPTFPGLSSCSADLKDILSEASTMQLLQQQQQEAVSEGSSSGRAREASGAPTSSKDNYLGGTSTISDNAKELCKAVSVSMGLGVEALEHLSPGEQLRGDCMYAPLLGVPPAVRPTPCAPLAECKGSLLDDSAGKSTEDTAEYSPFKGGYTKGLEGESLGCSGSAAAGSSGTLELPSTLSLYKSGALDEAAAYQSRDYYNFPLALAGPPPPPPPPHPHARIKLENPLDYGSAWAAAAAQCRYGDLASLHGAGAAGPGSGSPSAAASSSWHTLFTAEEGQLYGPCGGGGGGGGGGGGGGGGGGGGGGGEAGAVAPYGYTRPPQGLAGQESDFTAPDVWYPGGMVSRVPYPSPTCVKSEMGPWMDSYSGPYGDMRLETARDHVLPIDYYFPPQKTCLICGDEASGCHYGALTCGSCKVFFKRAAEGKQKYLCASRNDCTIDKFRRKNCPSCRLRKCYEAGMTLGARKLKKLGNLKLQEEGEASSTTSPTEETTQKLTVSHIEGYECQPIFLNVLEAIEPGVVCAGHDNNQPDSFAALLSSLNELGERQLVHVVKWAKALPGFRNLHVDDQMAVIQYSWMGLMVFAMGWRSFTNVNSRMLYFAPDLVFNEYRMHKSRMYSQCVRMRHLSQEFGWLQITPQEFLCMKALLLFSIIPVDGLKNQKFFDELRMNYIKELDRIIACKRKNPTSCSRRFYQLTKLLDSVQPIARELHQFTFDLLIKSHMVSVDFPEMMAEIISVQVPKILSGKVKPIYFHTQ
# Chain of Glucocorticoid receptor (Homo sapiens) (P04150 whole entry, looked up): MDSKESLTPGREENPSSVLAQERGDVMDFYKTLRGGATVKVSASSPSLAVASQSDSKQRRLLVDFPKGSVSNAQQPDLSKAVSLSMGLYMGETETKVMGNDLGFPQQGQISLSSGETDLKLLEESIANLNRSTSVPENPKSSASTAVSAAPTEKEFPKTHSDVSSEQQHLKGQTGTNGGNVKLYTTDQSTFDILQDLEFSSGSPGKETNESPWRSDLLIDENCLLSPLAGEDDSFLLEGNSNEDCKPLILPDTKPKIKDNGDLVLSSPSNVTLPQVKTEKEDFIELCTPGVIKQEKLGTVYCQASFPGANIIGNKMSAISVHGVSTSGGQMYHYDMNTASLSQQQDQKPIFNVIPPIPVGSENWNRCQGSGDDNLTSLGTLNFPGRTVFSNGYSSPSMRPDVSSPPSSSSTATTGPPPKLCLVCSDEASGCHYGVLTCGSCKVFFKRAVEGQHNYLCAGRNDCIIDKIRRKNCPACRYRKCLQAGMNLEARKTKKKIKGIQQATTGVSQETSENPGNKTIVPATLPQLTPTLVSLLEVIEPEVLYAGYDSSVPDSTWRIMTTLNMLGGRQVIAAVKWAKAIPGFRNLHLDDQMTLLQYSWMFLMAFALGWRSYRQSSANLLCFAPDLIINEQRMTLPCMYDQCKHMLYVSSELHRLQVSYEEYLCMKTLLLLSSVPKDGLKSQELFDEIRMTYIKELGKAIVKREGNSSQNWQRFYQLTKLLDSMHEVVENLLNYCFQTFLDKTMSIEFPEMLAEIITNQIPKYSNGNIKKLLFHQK
structure (smiles),measurement,setting,value
CCC[CH2][Sn]([CH2]CCC)([CH2]CCC)[O][Sn]([CH2]CCC)([CH2]CCC)[CH2]CCC,"fluorescence, % of fluorescein",[1],0.0128% [at 3.72 µM]
same,"fluorescence, % of fluorescent control",[2],-0.0236% [at 3.72 µM]
same,activity change,[3],0.0175% [at 3.72 µM]
same,"fluorescence, % of fluorescent control",[4],-0.0005% [at 3.72 µM]
same,"fluorescence, % of fluorescein control",[5],-0.0002% [at 3.72 µM]
same,"fluorescence, % of fluorescent control",[6],0.0007% [at 3.72 µM]
same,Potency,[7],1350 nM (active)
same,Potency,[8],336 nM (active)
same,Potency,[9],300 nM (active)
same,Potency,[10],267 nM (active)
same,Potency,[11],603 nM (active)
same,Potency,[12],427 nM (active)
same,activity change,[13],-9.89% [at 8.47 µM]
same,Potency,[14],1500 nM (active)
same,Potency,[15],844 nM (active)
same,"activity change, negative = cytotoxic",[16],15.8% [at 8.44 µM]
CCc1cccc(C)c1N(C(=O)CCl)[C@@H](C)COC,outcome,[1],inactive
same,Potency,[2],inactive
same,outcome,[3],inactive
same,outcome,[17],inactive
same,Potency,[4],inactive
same,Potency,[5],inactive
same,Potency,[6],inactive
same,Potency,[7],inactive
same,Potency,[9],19300 nM (active)
same,Potency,[11],inactive
same,Potency,[14],inactive
same,Potency,[16],inactive
C[N+]1(C)[C@@H]2CC[C@H]1CC(OC(=O)C(CO)c1ccccc1)C2 (stereo partly drawn),outcome,[1],inactive
same,Potency,[2],inactive
same,outcome,[3],inactive
same,Potency,[4],inactive
same,Potency,[5],inactive
same,Potency,[6],inactive
same,Potency,[18],inactive
same,Potency,[19],inactive
same,Potency,[7],inactive
same,Potency,[9],inactive
same,Potency,[10],inactive
same,Potency,[11],inactive
same,Potency,[14],inactive
same,Potency,[16],inactive
Clc1ccc(C(Cl)(Cl)Cl)cc1Cl,outcome,[1],inactive
same,Potency,[2],inactive
same,outcome,[3],inactive
same,outcome,[17],inactive
same,Potency,[4],inactive
same,Potency,[5],inactive
same,Potency,[6],inactive
same,Potency,[18],inactive
same,Potency,[7],inactive
same,Potency,[8],inactive
same,Potency,[9],inactive
same,Potency,[10],inactive
same,Potency,[11],inactive
same,Potency,[14],inactive
same,Potency,[16],inactive
COc1ccc2c(c1OC)C(=O)O[C@@H]2[C@H]1c2cc3c(cc2CCN1C)OCO3,outcome,[1],inactive
same,Potency,[2],inactive
same,outcome,[3],inactive
same,outcome,[17],inactive
same,Potency,[4],inactive
same,Potency,[5],inactive
same,Potency,[6],inactive
same,Potency,[7],inactive
same,Potency,[8],inactive
same,Potency,[10],inactive
same,Potency,[11],inactive
same,Potency,[12],inactive
same,outcome,[13],inactive
same,Potency,[14],inactive
same,Potency,[15],inactive
same,Potency,[16],6790 nM (active)
CSC(=O)c1c(C(F)F)nc(C(F)(F)F)c(C(=O)SC)c1CC(C)C,outcome,[1],inactive
same,Potency,[2],inactive
same,outcome,[3],inactive
same,outcome,[17],inactive
same,Potency,[4],inactive
same,Potency,[5],inactive
same,Potency,[6],inactive
same,Potency,[18],inactive
same,Potency,[8],34200 nM (active)
same,Potency,[9],27100 nM (active)
same,Potency,[11],inactive
same,Potency,[14],inactive
same,Potency,[16],54200 nM (active)
S=C=Nc1ccccc1,outcome,[1],inactive
same,outcome,[3],inactive
same,outcome,[20],inactive
same,outcome,[17],inactive
same,Potency,[4],inactive
same,Potency,[5],inactive
same,Potency,[6],inactive
same,Potency,[18],inactive
same,Potency,[19],inactive
same,Potency,[7],inactive
same,Potency,[8],inactive
same,Potency,[9],inactive
same,Potency,[10],inactive
same,Potency,[11],inactive
same,Potency,[12],inactive
same,outcome,[13],inactive
same,Potency,[14],inactive
same,Potency,[15],inactive
COC(=O)N(OC)c1ccccc1COc1ccn(-c2ccc(Cl)cc2)n1,outcome,[1],inactive
same,Potency,[2],inactive
same,outcome,[3],inactive
same,outcome,[17],inactive
same,Potency,[4],inactive
same,Potency,[5],inactive
same,Potency,[6],inactive
same,Potency,[9],243 nM (active)
same,Potency,[10],217 nM (active)
same,Potency,[11],871 nM (active)
same,Potency,[14],1720 nM (active)
same,Potency,[16],61100 nM (active)
Oc1ccc([C@H]2CNCc3c2ccc(O)c3O)cc1O,outcome,[1],inactive
same,Potency,[2],inactive
same,outcome,[3],inactive
same,outcome,[20],inactive
same,Potency,[4],inactive
same,Potency,[5],inactive
same,Potency,[6],inactive
same,Potency,[7],inactive
same,Potency,[11],inactive
same,Potency,[14],inactive
[O]=[Cr][O][Cr]=[O],outcome,[1],inactive
same,Potency,[2],inactive
same,outcome,[3],inactive
same,outcome,[17],inactive
same,Potency,[4],inactive
same,Potency,[5],inactive
same,Potency,[6],inactive
same,Potency,[18],inactive
same,Potency,[19],inactive
same,Potency,[7],inactive
same,Potency,[8],inactive
same,Potency,[9],inactive
same,Potency,[10],inactive
same,Potency,[11],inactive
same,Potency,[14],inactive
same,Potency,[16],inactive
CCC1(CC)C(=O)N=C(O)NC1=O,outcome,[1],inactive
same,Potency,[2],inactive
same,outcome,[3],inactive
same,Potency,[4],inactive
same,Potency,[5],inactive
same,Potency,[6],inactive
same,Potency,[18],inactive
same,Potency,[19],inactive
same,Potency,[7],inactive
same,Potency,[8],inactive
same,Potency,[9],inactive
same,Potency,[10],inactive
same,Potency,[11],inactive
same,Potency,[14],inactive
same,Potency,[16],inactive
S=C=NCCc1ccccc1,outcome,[1],inactive
same,Potency,[2],inactive
same,outcome,[3],inactive
same,Potency,[4],inactive
same,Potency,[5],inactive
same,Potency,[6],inactive
same,Potency,[18],inactive
same,Potency,[10],inactive
same,Potency,[11],inactive
same,Potency,[12],inactive
same,outcome,[13],inactive
same,Potency,[14],inactive
same,Potency,[15],inactive
C=CCOC(=O)c1ccccc1N,outcome,[1],inactive
same,Potency,[2],inactive
same,outcome,[3],inactive
same,outcome,[17],inactive
same,Potency,[4],inactive
same,Potency,[5],inactive
same,Potency,[6],inactive
same,Potency,[18],inactive
same,Potency,[7],inactive
same,Potency,[9],inactive
same,Potency,[10],inactive
same,Potency,[11],inactive
same,Potency,[12],inactive
same,outcome,[13],inactive
same,Potency,[14],inactive
same,Potency,[15],inactive
same,Potency,[16],inactive
Cc1cccc(Cc2cnc[nH]2)c1C,outcome,[1],inactive
same,Potency,[2],inactive
same,outcome,[3],inactive
same,outcome,[17],inactive
same,Potency,[4],inactive
same,Potency,[5],inactive
same,Potency,[6],inactive
same,Potency,[18],inactive
same,Potency,[19],inactive
same,Potency,[7],inactive
same,Potency,[11],inactive
same,Potency,[14],inactive
same,Potency,[16],inactive
N#CC(C#N)=NNc1cccc(Cl)c1,outcome,[1],inactive
same,Potency,[2],inactive
same,outcome,[3],inactive
same,outcome,[17],inactive
same,Potency,[4],inactive
same,Potency,[5],inactive
same,Potency,[6],inactive
same,Potency,[7],6920 nM (active)
same,Potency,[8],2730 nM (active)
same,Potency,[9],2730 nM (active)
same,Potency,[11],2450 nM (active)
same,outcome,[13],inactive
same,Potency,[14],4860 nM (active)
same,Potency,[15],1930 nM (active)
same,Potency,[16],3440 nM (active)
CN1[C@@H]2CC[C@H]1CC(O)C2 (stereo partly drawn),outcome,[1],inactive
same,Potency,[2],inactive
same,outcome,[3],inactive
same,outcome,[17],inactive
same,Potency,[4],inactive
same,Potency,[5],inactive
same,Potency,[6],inactive
same,Potency,[7],inactive
same,Potency,[9],inactive
same,Potency,[10],inactive
same,Potency,[11],inactive
same,Potency,[14],inactive
same,Potency,[16],inactive

# Source: PubChem BioAssay (Tox21)
